Screening results from PubChem.
CYP2C9 activ: increases human cytochrome P450 2C9 activity; recombinant CYP2C9, luciferin-H conversion, luminescence; stronger effect = higher value; factor 1 = untreated enzyme, 0 = blocked; hit rate 1.4% among 96,000; P11712; activation factor at 5 µM;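 active = activation factor of 2 or more for CYP2C9 at a 5 µM dose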;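 also: 0 = sulfaphenazole-blocked wells and 1 = vehicle-only wells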
Target sequence (P11712 whole entry, looked up): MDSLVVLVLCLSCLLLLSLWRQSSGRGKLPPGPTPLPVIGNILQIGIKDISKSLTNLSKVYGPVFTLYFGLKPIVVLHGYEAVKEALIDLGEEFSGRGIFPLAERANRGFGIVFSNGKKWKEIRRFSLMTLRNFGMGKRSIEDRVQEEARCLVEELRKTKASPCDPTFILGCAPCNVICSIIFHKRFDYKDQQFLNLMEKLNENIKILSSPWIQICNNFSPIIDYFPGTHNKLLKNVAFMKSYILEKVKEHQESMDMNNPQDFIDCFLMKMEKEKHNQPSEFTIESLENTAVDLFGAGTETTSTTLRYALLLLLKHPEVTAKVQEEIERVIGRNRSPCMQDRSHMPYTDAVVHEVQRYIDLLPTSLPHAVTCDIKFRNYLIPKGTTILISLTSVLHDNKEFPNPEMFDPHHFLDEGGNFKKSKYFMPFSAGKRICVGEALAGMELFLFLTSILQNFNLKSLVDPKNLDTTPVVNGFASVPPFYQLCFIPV
E-sel TNF inh: blocks E-selectin expression induced by TNF alpha; HUVEC TNFa-induced E-selectin immunofluorescence, high content; inhibition, % at 2 µM; hit rate 0.71% among 120,000;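 active = inhibition above the batch mean plus 3 SD, and confirmed as a hit on visual image review, cut at about 43% in these data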;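 also: 0% = TNF-stimulated DMSO wells and 100% = unstimulated control wells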
CYP2C19 inhib: inhibitors of human CYP2C19. P33261. CYP2C19 Supersomes, luciferin-H EGE luminescence, 30 min. inhibition, % at 5 µM. hit rate 21% among 96,000. AID 778;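 active = CYP2C19 inhibition above a set limit at 5 µM in the primary screen, cut at about 50% in these data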;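 also: plate controls were negative control wells for no effect and 2.5 mM tranylcypromine positive control for full effect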
CYP2C9 inhib: human CYP2C9 inhibition; P11712; CYP2C9 Supersomes, luciferin-H conversion, luminescence; inhibition, % at 5 µM; hit rate 20% among 96,000;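 active = blocking of liver enzyme CYP2C9 beyond about 50% at 5 µM, limit read from the data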
CYP2C19 activ: cytochrome P450 2C19 (human) activation | AID 1025 | 96,000 tested, under 10 active | recombinant CYP2C19, luciferin-H EGE luminescence; stronger effect = higher value; 0 = fully inhibited enzyme, 1 = untreated enzyme | activation factor at 5 µM | P33261;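 active = activation factor of at least 2 at 5 µM in the primary screen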;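 also: 0 = wells with 2.5 mM tranylcypromine and 1 = vehicle-only wells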
F-actin modifier: modifiers of cytoskeleton assembly; AID 836; hit rate 0.18% among 91,000; inhibition, % at 2 µM; HUVEC TNFa F-actin phalloidin imaging, high content;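 active = inhibition above the batch mean plus 3 SD and confirmed as a hit by visual image inspection, cut at about 30% in these data, passing the limit was not always enough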
* marks the source's active call; other numbers are inactive results. Only some compounds are listed: those with a hit (about 22% of all), similar ones and a draw of the others.

What do the screens show for `COc1ccc(COCC(CC(C)C)N2CCN(C(=O)c3cccc(C(F)(F)F)c3)CCC2=O)cc1` (stereo not drawn)?
E-sel TNF inh: 23.9

What do the screens show for `COc1cccc(-c2nnn(CCC(=O)O)n2)c1`?
CYP2C9 activ: 1; CYP2C19 inhib: 4.4; CYP2C9 inhib: -3.8; CYP2C19 activ: 1; F-actin modifier: -61.4

How did COc1cc2c(cc1OC)C(c1ccc(-c3ccccc3Cl)o1)=NCC2 do in these assays?
CYP2C9 activ: 0.4; E-sel TNF inh: 26.6; CYP2C19 inhib: 31.5; CYP2C9 inhib: 61.8*; CYP2C19 activ: 0.7; F-actin modifier: 22.4

How did CCOc1ccc(N(CC(=O)NCc2cccs2)S(=O)(=O)c2c(C)noc2C)cc1 do in these assays?
CYP2C9 activ: 0.3; E-sel TNF inh: 34.8; CYP2C19 inhib: 86.2*; CYP2C9 inhib: 68.7*; CYP2C19 activ: 0.1; F-actin modifier: 15.1

How did O=C(Cc1ccc(Br)cc1)N1CCN(c2ccccc2O)CC1 do in these assays?
CYP2C9 activ: 0.2; E-sel TNF inh: 5.9; CYP2C19 inhib: 96.2*; CYP2C9 inhib: 81.2*; CYP2C19 activ: 0; F-actin modifier: 2.3

Results for Cc1cc(NC(=O)c2c(-c3ccccc3Cl)noc2C)no1 ?
CYP2C9 activ: 0.7; E-sel TNF inh: -1.1; CYP2C19 inhib: 15.2; CYP2C9 inhib: 30.9; CYP2C19 activ: 0.8; F-actin modifier: 14.4

What do the screens show for `N#C/C(=C\c1ccccc1)c1nc2ncccc2[nH]1`?
CYP2C9 activ: 0.3; E-sel TNF inh: 27.1; CYP2C19 inhib: 15.7; CYP2C9 inhib: 66.0*; CYP2C19 activ: 0.8; F-actin modifier: 22.7

Results for Clc1ccc(-c2nnc3sc(-c4ccc(Br)o4)nn23)c(Cl)c1 ?
CYP2C9 activ: 0.8; E-sel TNF inh: -24.8; CYP2C19 inhib: 57.6*; CYP2C9 inhib: 21.4; CYP2C19 activ: 0.4; F-actin modifier: 6.5

What do the screens show for `CCOC(=O)c1[nH]c(C)c(CN(CCc2ccccc2)S(C)(=O)=O)c1C`?
CYP2C9 activ: 0.4; CYP2C19 inhib: 30.8; CYP2C9 inhib: 55.7*; CYP2C19 activ: 0.7; F-actin modifier: -8.5

Results for Cc1ccc(C(=O)CSc2ccccn2)cc1 ?
CYP2C9 activ: 0.6; E-sel TNF inh: 13.0; CYP2C19 inhib: 82.5*; CYP2C9 inhib: 43.4; CYP2C19 activ: 0.2; F-actin modifier: -29.8

Results for CCOC(=O)c1[nH]nc2c1C(=O)N(Cc1ccccc1)C2=O ?
CYP2C9 activ: 0.8; E-sel TNF inh: -7.1; CYP2C19 inhib: 34.0; CYP2C9 inhib: 20.2; CYP2C19 activ: 0.7; F-actin modifier: 38.0

Results for CCc1c(C)nc2cc(-c3ccc(OC)cc3)[nH]n2c1=O ?
CYP2C9 activ: 1.1; E-sel TNF inh: 7.7; CYP2C19 inhib: -1.0; CYP2C9 inhib: -13.9; CYP2C19 activ: 1

Results for COc1ccc(C(=O)Oc2cc(N)n(S(=O)(=O)c3ccccc3)n2)cc1 ?
E-sel TNF inh: -25.6

Results for C=CCc1c(C)nc(SCC(=C)C)[nH]c1=O ?
CYP2C9 activ: 0.8; E-sel TNF inh: 4.3; CYP2C19 inhib: 54.9*; CYP2C9 inhib: 17.1; CYP2C19 activ: 0.5; F-actin modifier: -10.9

Results for CCS(=O)(=O)NCCc1csc(-c2cccnc2)n1 ?
CYP2C9 activ: 0.6; CYP2C19 inhib: 35.5; CYP2C9 inhib: 37.2; CYP2C19 activ: 0.6; F-actin modifier: 6.8

How did Cc1cc(C)c(S(=O)(=O)N(C)Cc2cnn(C)c2)c(C)c1 do in these assays?
CYP2C9 activ: 2*; E-sel TNF inh: 19.6; CYP2C19 inhib: 87.6*; CYP2C9 inhib: -97.0; CYP2C19 activ: 0.1; F-actin modifier: -20.2

What do the screens show for `CCN(CC)S(=O)(=O)c1ccc2oc(SCC(=O)NCc3ccccc3)nc2c1`?
CYP2C9 activ: 0.1; E-sel TNF inh: 4.1; CYP2C19 inhib: 97.2*; CYP2C9 inhib: 90.3*; CYP2C19 activ: 0

Results for COC(=O)C1=C(C)N(C2CCCCC2)C(=O)C1 ?
CYP2C9 activ: 1; E-sel TNF inh: 16.2; CYP2C19 inhib: 55.4*; CYP2C9 inhib: 1.0; CYP2C19 activ: 0.4; F-actin modifier: 2.3

What do the screens show for `Cc1cccc(CN2CCc3c(OCC(=O)NCc4ccco4)cccc3C2=O)c1`?
E-sel TNF inh: -1.3

How did CCOc1cc(-c2cc(-c3ccc(C)o3)nc(N)c2C#N)ccc1O do in these assays?
CYP2C9 activ: 0.6; E-sel TNF inh: 18.3; CYP2C19 inhib: 17.9; CYP2C9 inhib: 37.7; CYP2C19 activ: 0.8; F-actin modifier: 8.7

What do the screens show for `Cc1oc(CC(C)C)cc1C(N)=O`?
E-sel TNF inh: 2.0

How did COc1cc(NC(=O)c2ccco2)c(OC)cc1NC(=O)CCC(=O)Nc1cc(C)cc(C)c1 do in these assays?
CYP2C9 activ: 0.3; E-sel TNF inh: 5.3; CYP2C19 inhib: 35.6; CYP2C9 inhib: 66.1*; CYP2C19 activ: 0.6; F-actin modifier: -31.9

How did O=C(NCCN1CCN(c2ccccc2)CC1)c1cccc(Br)c1 do in these assays?
CYP2C9 activ: 0.6; E-sel TNF inh: -6.9; CYP2C19 inhib: 53.1*; CYP2C9 inhib: 44.9; CYP2C19 activ: 0.5; F-actin modifier: 13.2

How did Cc1cc(C)n(-c2ccc(C(=O)Nc3ccc4c(c3)OCCO4)cc2)n1 do in these assays?
CYP2C9 activ: 0.8; E-sel TNF inh: -0.3; CYP2C19 inhib: 50.0*; CYP2C9 inhib: 22.2; CYP2C19 activ: 0.5; F-actin modifier: -10.6

What do the screens show for `O=C(/C=C/c1c(Cl)cccc1Cl)NCCc1ccccc1`?
CYP2C9 activ: 2.7*; E-sel TNF inh: 27.8; CYP2C19 inhib: 19.6; CYP2C9 inhib: -166.6; CYP2C19 activ: 0.8; F-actin modifier: 1.5

How did CCN(CC)C(=O)CSc1nc2ccccc2c(=O)n1OC(C)C do in these assays?
CYP2C9 activ: 0.4; E-sel TNF inh: 14.8; CYP2C19 inhib: 6.0; CYP2C9 inhib: 57.8*; CYP2C19 activ: 0.9; F-actin modifier: 0.6

What do the screens show for `COc1ccc2[nH]c(C(=O)O)c(NS(=O)(=O)c3ccc(OC)c(OC)c3)c2c1`?
CYP2C9 activ: 0.2; E-sel TNF inh: -56.0; CYP2C19 inhib: 35.9; CYP2C9 inhib: 75.9*; CYP2C19 activ: 0.6; F-actin modifier: 6.9

How did COc1ccc(CCN2CC34C=CC(O3)C(C(=O)NCc3ccccc3Cl)C4C2=O)cc1OC (stereo not drawn) do in these assays?
CYP2C9 activ: 1; E-sel TNF inh: -13.5; CYP2C19 inhib: 4.6; CYP2C9 inhib: 4.5; CYP2C19 activ: 1; F-actin modifier: 20.6

Results for COc1cc(C(Nc2ccc(S(=O)(=O)N3CCC(C)CC3)cc2)C(=O)NCC2CCCO2)cc(OC)c1OC (stereo not drawn) ?
E-sel TNF inh: -13.6

Results for O=C(Nc1ccc(S(=O)(=O)N2CCc3ccccc3C2)cc1)C1CCCO1 (stereo not drawn) ?
CYP2C9 activ: 0.9; E-sel TNF inh: 18.5; CYP2C19 inhib: 12.4; CYP2C9 inhib: 13.1; CYP2C19 activ: 0.9; F-actin modifier: -0.9

What do the screens show for `COC(=O)c1sccc1NC(=O)CSc1ccccc1NS(=O)(=O)c1ccc(F)cc1`?
CYP2C9 activ: 0.3; E-sel TNF inh: -25.3; CYP2C19 inhib: 27.0; CYP2C9 inhib: 74.2*; CYP2C19 activ: 0.7; F-actin modifier: -14.7

How did Cc1cc(C)nc(N(C#N)CC(=O)c2ccccc2)n1 do in these assays?
CYP2C9 activ: 2.2*; E-sel TNF inh: -0.2; CYP2C19 inhib: 14.0; CYP2C9 inhib: -115.2; CYP2C19 activ: 0.9; F-actin modifier: -8.7

What do the screens show for `CCSC1=C(C#N)C(c2ccc(F)cc2)CC(=O)N1` (stereo not drawn)?
CYP2C9 activ: 0.9; E-sel TNF inh: -11.7; CYP2C19 inhib: 37.6; CYP2C9 inhib: 10.5; CYP2C19 activ: 0.6; F-actin modifier: -0.5

What do the screens show for `Cc1ccc(S(=O)(=O)Nc2ccc3c(c2)CCC3)cc1`?
E-sel TNF inh: -13.5
